SMILES strings stand for the structures. Active and inactive are the calls of the source. The calls were made as follows: active = hit-call score of the fitted dose curve at least 0.9, where 1 is the maximum; inactive = score below 0.9.

A word on the AC50: it is the concentration at which the activity in the assay is half-maximal.

Read-out in this assay: Interleukin 17A (IL17A), IL17A (gene 3605)
Kind of assay: BSK_BT_xIL17A: BioMAP Diversity Plus: BT Assay for Interleukin 17A (IL17A) Biomarker Activity (AID 2284229). The following applies: primary human B cells with PBMC. The protocol: BSK_BT is a cell-based, multiplexed-readout assay that uses B cell and peripheral blood mononuclear cells, a human vascular primary cell co-culture, with measurements taken at 24 hours after chemical dosing in a microplate: 96-well plate.BSK_BT_xIL17A is an assay component measured in the BSK_BT assay. It measures secreted IL-17A related to regulation of gene expression using LumineX xMAP technology.Data from the assay component BSK_BT_xIL17A was analyzed at the endpoint, BSK_BT_xIL17A, in the positive analysis fitting direction relative to DMSO as the negative control and baseline of activity. Using a type of cytokine quantitation reporter, gain or loss-of-signal activity can be used to understand protein changes. To generalize the intended target to other relatable targets, this assay endpoint is annotated to the 'cytokine' intended target family, where the subfamily is 'interleukins'.
The levels of cell surface (or secreted, indicated by the prefix "s") biomarker endpoints were measured by ELISA. Overt cytotoxicity to cells in confluent adherent cultures (all systems other than the BT system) was assessed by measuring total protein levels using sulforhodamine B (SRB) staining in parallel cultures at the time of biomarker measurements, indicated as SRB endpoints. For proliferation assays for adherent cell types, individual cell types are cultured at sub-confluence and relative cell numbers quantified by SRB staining at time points optimized for each system (48 h: 3C and CASM3C systems; 72 h: BT and HDF3CGF systems; 96 h: SAg system). SRB was performed by staining cells with 0.1% SRB after fixation with 10% TCA and reading wells at 560 nm.Viability and proliferation of PBMC (T cells) was quantified by Alamar Blue reduction for the SAg and BT systems. For PBMC viability (referred to as PBMC Cytotoxicity within the assay endpoint names), cells were plated (75,000/well in a 96-well plate) and then chemical samples added for 1 h before addition of activators, SEB and TSST-1 (20 ng/mL final concentration each). Cells were incubated for 90 h. Then, Alamar Blue (20 uL/well) (Invitrogen, Cat DAL1100) was added for 6 h, and the plates were read with a fluorescence microplate reader at 546/580 nm (excitation/emission). For PBMC proliferation, cells were plated and activated as above but incubated for only 16 h prior to addition of Alamar Blue. Plates were read after 6 h.
For `CCCCCCCCCC(=O)OCC`, the outcome was inactive.
On the same count and under the same terms, the result for `O=C(O)C(F)(F)C(F)(F)C(F)(F)C(F)(F)C(F)(F)C(F)(F)C(F)(F)C(F)F` reads “inactive”.
Take `CC(C)(C)c1cccc(O)c1`: the result was inactive.
Take `COc1ccccc1NC(=O)CC(C)=O`: the result was inactive.
Regarding `CCOC(=O)C=Cc1ccccc1`, the outcome was inactive.
On to `CC(C)Cc1ccc(C(C)C(=O)O)cc1` (stereo not given), for which the result was inactive.
On the same count and under the same terms, the result for `CC1(C)[C@H](C=C(Cl)Cl)[C@H]1C(=O)OCc1cccc(Oc2ccccc2)c1` reads “inactive”; that for `CCCCCCCC1CCCC1=O` (stereo not given), “inactive”; that for `CCCCCCCCCCCCS`, “inactive”.
Consider `O=S1(=O)CC(Cl)(Cl)C(Cl)(Cl)C1`, for which the AC50 is 0.346 µM (active).
`CC(=O)CCC=C(C)CCC=C(C)C`: the result was inactive.
Regarding `C=C1CC/C=C(\C)CC[C@@H]2[C@@H]1CC2(C)C`, the result was inactive.
Take `O=C(O)C(F)(F)OC(F)(F)C(F)(F)OC(F)(F)C(F)(F)C(F)(F)C(F)(F)F`: the outcome was inactive.
In the case of `C=C(F)C(=O)OC(C(F)(F)F)C(F)(F)F`, the outcome was inactive.
As to `C=CC(=O)OCC(CO)(COC(=O)C=C)COC(=O)C=C`, the AC50 is 1.09 µM (active).
As for `CC=CC(=O)C1=C(C)C=CCC1(C)C`, the result was inactive.
On to `O=C1OC2(c3ccc(O)cc3Oc3cc(O)ccc32)c2ccccc21`, for which the result was inactive.
In the case of `c1ccc2c(c1)-c1ccc3ccc4cccc5cc-2c1c3c45`, the outcome was inactive.
Turning to `Nc1ccc(N)c([N+](=O)[O-])c1`, the result was inactive.
The same measure, in the same setting: the result for `OCCN1CCOCC1` reads “inactive”.
With `NC(=O)c1c(Cl)cccc1Cl`, the result was inactive.
Still for that read-out and setting: the result for `CC(=O)OC(C)(C)C1CC=C(C)CC1` (stereo not given) reads “inactive”; that for `CCOC(=O)CCCCCCCCC(=O)OCC`, “inactive”.
In the case of `OCC(F)(OC(F)(F)C(F)(OC(F)(F)C(F)(F)C(F)(F)F)C(F)(F)F)C(F)(F)F` (stereo not given), the outcome was inactive.
`CCC(=O)OCC=Cc1ccccc1`: the result was inactive.
With `CC1=CC(C)C(C=O)C(C)C1` (stereo not given) (tested in a mixture with another compound), the outcome was inactive.
As to `C=C(C)C(=O)OCCC(F)(F)C(F)(F)C(F)(F)C(F)(F)C(F)(F)C(F)(F)C(F)(F)C(F)(F)F`, the outcome was inactive.
`O=S(=O)(O)C(F)(F)C(F)(F)OC(F)(F)C(F)(F)F`: the result was inactive.
On the same count and under the same terms, the result for `c1ccc(Sc2ccccc2)cc1` reads “inactive”.
With `CC(=O)OCC=C(C)CCC=C(C)CCC=C(C)C`, the AC50 was 20 µM (active).

Values taken from PubChem BioAssay (EPA / NIEHS).
